According to publication PMC4552634, “A New Set of Chemical Starting Points with Plasmodium falciparum Transmission-Blocking Potential for Antimalarial Drug Discovery” (PLoS ONE, 2015):
Among all 13,000 compounds or so, about 3,200 (25%) showed an effect of 50% or more. The list shows a part of the results.

Tested on: P. falciparum stage V gametocytes
Set-up: BacTiter-Glo ATP luminescence viability of purified stage V gametocytes in 384-well plates, per cent inhibition versus DMSO
Settings: 48 h, 5 µM; inhibitor

Compound	% Inhibition [%]
CCN(CC)S(=O)(=O)c1ccc(Cl)c(C(=O)Nc2ccc3nc(C)sc3c2)c1 [TCMDC-124376]	33.54
COc1cc(Cc2cnc(N)nc2N)cc(OC(C)C)c1OC [TCMDC-137645]	-10.21
CCCC1(C)CSc2ccccc2C(c2ccccc2)N1 (stereo not drawn) [TCMDC-137314]	11.78
CC(C)N1CCN(C(=O)c2ccc(CNCCCN3CCN(c4cccc(Cl)c4Cl)CC3)o2)CC1 [TCMDC-136521]	-13.79
Clc1ccc(Nc2nc(NCc3ccccc3)nc(N/N=C/c3ccccn3)n2)cc1 [TCMDC-138557]	107.3
N#Cc1cccc(NC(=O)Nc2ccc(-c3ccc(-c4nc5ccc(C(F)(F)F)cc5[nH]4)cc3)cc2)c1 [TCMDC-133190]	-5.798
CC(=O)N/N=C/[C@H](CCc1ccccc1)NC(=O)[C@H](CC(C)C)NC(=O)c1cccc(OCCN2CCOCC2)c1 [TCMDC-135972]	30.82
CC(C)CNCc1ccc(-c2ccc(CN(CCCN3CCN(C)CC3)C(=O)/C=C/c3ccccc3)cc2)cc1 [TCMDC-140546]	104.5
COc1ccc(CCCc2nc(N)nc(N)c2-c2ccc(Cl)cc2)cc1 [TCMDC-137358]	-7.157
CCN1CCN(c2cc(C)c3cc(NC(=O)c4cccc(OC)c4)ccc3n2)CC1 [TCMDC-125573]	10.75
COc1ccc(CNCc2cccc(-c3ccc(-c4nc5cccc(C)c5[nH]4)s3)c2)cc1.O=C(O)C(F)(F)F [TCMDC-132722]	2.559
CC(C)(C)c1ccc(S(=O)(=O)Nc2cc(Cl)ccc2Cn2ccc(N3CCNCC3)nc2=O)cc1 [TCMDC-132581]	5.996
Cc1cccc2[nH]c(-c3cccc(-c4ccc(NC(=O)C(C)(C)c5ccccn5)cc4)c3)nc12 [TCMDC-137053]	15.43
Cc1ccc(Nc2cc(C)nn2-c2nc(C)cc(=O)[nH]2)cc1 [TCMDC-123713]	62.43
CN1CCC(NCc2cccc(-c3ccc(S(=O)(=O)NCCc4ccccn4)cc3)c2)CC1 [TCMDC-132214]	81.33
O=C(c1ccc([N+](=O)[O-])o1)N1CCN(c2ccccc2)CC1 [TCMDC-125833]	2.332
O=C(NC1CCN(Cc2ccc3c(c2)OCCO3)CC1)c1ccc(-c2cccc(C(F)(F)F)c2)s1 [TCMDC-134337]	32.78
N=C1SC(=Cc2cn[nH]c2-c2ccc(F)cc2)C(=O)N1c1nccs1 [TCMDC-123515]	2.084
O=C1CSc2ccc(CNC3CCN(CCc4c(Cl)cnc5ccc(F)cc45)CC3)nc2N1 [TCMDC-141960]	55.74
CCCCc1cc(N2CCC(NC(C)=O)C2)nc(Nc2ccc(C)cc2)n1 (centres unmarked) [TCMDC-134020]	11.89
